CHX counter: affects cycloheximide protein synthesis inhibition readout, counter-screen | cell reporter, cycloheximide protein synthesis inhibition counterscreen | max response, % | 300,000 compounds, 12% hits | AID 2314; in the data active = max response mostly above about 13%, no sharp cut-off; inactive = mostly below about 14%; also: read at 38.3 µM for the half of the compounds with a filed dose
NS1 function inh: influenza NS1 inhibition | Potency, µM (titrated, usually from 46.1 µM) | AID 2326 | 270,000 compounds, 0.4% hits; calls by dose curve; also: actives are rising curves; nearly all actives have a fitted effect of over 50% in size
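OD600 was taken as the measure of yeast growth restored by compound in an NS1-expressing S. cerevisiae strain. Cells had been washed out of glucose medium and diluted 1:100 into galactose -URA medium, pH 6.0.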
Shiga inhibitor: Shiga toxin inhibition; Vero cells, Shiga toxin protein synthesis inhibition reporter; inhibition, % at 38.7 µM; 290,000 compounds, 9.2% hits; AID 2315; in the data active = inhibition mostly above about 28%, no sharp cut-off; inactive = mostly below about 43%
SARS PLP yeast: blocks SARS-CoV papain-like protease in a yeast assay; S. cerevisiae expressing SARS-CoV PLpro, growth rescue; Potency, µM (top dose mostly 32.9 µM), hits mostly activators; 330,000 compounds, 0.19% hits; calls by dose curve; also: nearly all actives have a fitted effect of over 55% in size
Pf growth 48h: inhibits P. falciparum growth in the first generation, 48 h; P. falciparum luciferase growth in erythrocytes, 48 h; AID 504832; 310,000 compounds, 5.9% hits; Potency, µM (titrated, usually from 28.7 µM), hits mostly inhibitors
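A one-generation exposure of luciferase-tagged malaria parasites in RPMI 1640/Albumax erythrocyte culture, 37 C and 5% CO2. Inhibition is inferred from decreased luminescence after adding detection reagent.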
Pf growth 96h: P. falciparum growth inhibition at 96 hour, primary screen for plastid delayed-death inhibitors | Potency, µM (doses to about 28.7 µM), most hits filed as inhibitors | P. falciparum luciferase reporter growth, 96 h | 320,000 compounds, 6.9% hits
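Readout is luminescence from an integrated firefly luciferase in P. falciparum. Red cells, 2% hematocrit and 0.05% parasitemia final, were cultured with compound through two parasite generations (96 hours) at 37 C, 5% CO2.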
Of the large screens only hits and unclear results are named; the others gave an inactive call. Shown are actives, neighbours in structure and some others; about 21% of the full set was active somewhere. Unless noted, calls follow the shape of the dose curve; as a rule, active = well fitted inhibition curve with a large enough effect; inconclusive = small, poorly fitted or top-dose-only effect, or another doubt; inactive = no such curve, though single readings can be large or run the other way.

CCn1c(SCC(=O)NNC(=O)c2ccccc2)nnc1-c1ccncc1	Pf growth 96h inconclusive
CN(c1ccc(OCC(=O)NCc2cccnc2)cc1)S(=O)(=O)c1ccc(Cl)cc1	none
CC(=O)Nc1ccc(NC(=O)CSc2ccc3nnc(CCNS(=O)(=O)c4ccc(C)cc4)n3n2)cc1	none
CC(C)C[C@@]12C(=O)N(c3cccc(Cl)c3)C(=O)N1[C@H](c1ccc(F)cc1)[C@@H]1C(=O)N(C3CCCCC3)C(=O)[C@@H]12	Pf growth 48h 4.1µM, Pf growth 96h inconclusive (no result: CHX counter, NS1 function inh, Shiga inhibitor)
COc1ccc2c(c1)CCc1c(C(=O)N3CC4(C)CC3CC(C)(C)C4)noc1-2 (stereo not given)	Pf growth 48h 15µM, Pf growth 96h inconclusive
CCOC(=O)C(C(=O)OCC)C(C[N+](=O)[O-])c1ccccc1 (stereo not given)	none (no result: NS1 function inh)
Cc1nnc2ccc(-c3cccc(NS(=O)(=O)c4ccccc4Cl)c3)nn12	Pf growth 48h 11.7µM, Pf growth 96h inconclusive (no result: CHX counter, NS1 function inh, Shiga inhibitor)
O=C(NCCCN1CCOCC1)c1cn(-c2ccccc2)nc1-c1cccs1	none (no result: Pf growth 48h)
Cc1ccc(S(=O)(=O)NCC(=O)N(CC(=O)NCC2CCCO2)Cc2ccccc2)cc1 (stereo not given)	none
CN1CCc2nc(SCC(=O)OC(C)(C)C)c(C#N)cc2C1	CHX counter 35, Shiga inhibitor 79
COC(=O)c1ccc(CSc2nc3ccc(S(=O)(=O)N4CCOCC4)cc3[nH]2)cc1	Pf growth 48h inconclusive, Pf growth 96h inconclusive
CCOc1ccccc1NC(=S)N1CCC(NC(=O)C(C)(C)C)CC1	none
COc1ccc(N2CSC3=C(C#N)C(c4cc(OC)ccc4OC)CC(=O)N3C2)c(OC)c1 (stereo not given)	Pf growth 96h 13µM (no result: Pf growth 48h)
Cc1ccc(C2C3=C(CCCC3=O)OC3=C2C(=O)CCC3)cc1	none
Cc1nc2ccccn2c1C(=O)N/N=C/c1ccccc1	CHX counter 20
O=C(c1cccc(F)c1)N1CCCc2ccccc21	Pf growth 96h inconclusive (no result: Shiga inhibitor)
COc1ccccc1NC(=O)C(C)OC(=O)Cc1ccsc1 (stereo not given)	none (no result: CHX counter, NS1 function inh, Shiga inhibitor)
FC(F)(F)c1cc(CO[C@H]2CCCN[C@H]2c2ccccc2)cc(C(F)(F)F)c1	none (no result: CHX counter, Shiga inhibitor, SARS PLP yeast, Pf growth 48h, Pf growth 96h)
CN(C(=O)COC(=O)C1COc2ccccc2O1)c1c(N)n(Cc2ccccc2)c(=O)[nH]c1=O (stereo not given)	Pf growth 48h inconclusive (no result: CHX counter, NS1 function inh, Shiga inhibitor)
CC1=NN(C(=O)COc2ccccc2)C(O)(c2ccccc2)C1 (stereo not given)	none
O=C(CN1N=C(c2ccc(Cl)cc2)CCC1=O)NCCN1CCc2ccccc2C1	SARS PLP yeast inconclusive
Cc1occc1C(=O)N(Cc1nc(-c2ccccc2)no1)C(C)C	none
O=C(/C=C/c1ccco1)N1CCCC(c2ccccc2)C1 (stereo not given)	CHX counter 23, Shiga inhibitor 47
COc1ccccc1NC(=S)N/N=C/c1cccc(C)c1	CHX counter 23
C/C(=N\Nc1nccnc1Cl)c1ccc(F)cc1	CHX counter 33, Shiga inhibitor 85
CCOc1ccc(N=C2C(=O)N(CN3CCOCC3)c3ccccc32)cc1	Pf growth 96h 13µM
Fc1ccc(Oc2nccc(-c3ccc(Cl)cc3)n2)cc1	CHX counter 26, Shiga inhibitor 36, Pf growth 96h inconclusive
Cc1ccnc(Nc2nc(-c3ccc(O)c(O)c3)cs2)c1	CHX counter 40, Shiga inhibitor 97, Pf growth 48h inconclusive, Pf growth 96h inconclusive
CO[C@@H]1/C=C\O[C@]2(C)Oc3c(C)c(O)c4c(O)c(c(CN5CCN(C)CC5)c(O)c4c3C2=O)NC(=O)/C(C)=C\C=C[C@@H](C)[C@@H](O)[C@H](C)[C@@H](O)C(C)[C@H](OC(C)=O)[C@@H]1C (stereo not given in full)	none (no result: CHX counter, Shiga inhibitor, SARS PLP yeast, Pf growth 48h, Pf growth 96h)
O=[N+]([O-])c1cccc(-c2c[n+]3c(n2-c2ccccc2)SCC3)c1	Pf growth 48h 1µM, Pf growth 96h 1µM (no result: NS1 function inh)
COc1ccc(C(=O)Nc2ccccc2C(=O)O)cc1Cl	CHX counter 27, Shiga inhibitor 66
Cc1nn(CCCC(=O)NCc2ccccc2)c(=O)c2nccn12	Pf growth 96h 1.04µM
CCOC(=O)C1CCN(c2ncnc3c2cnn3-c2ccc(OC)cc2)CC1	none
O=C(Nc1ccc(-c2nc3cccnc3s2)cc1)c1ccc(Cl)nc1	CHX counter 34, Shiga inhibitor 68
COc1cccc(Sc2nc(-c3ccccc3)ncc2S(C)(=O)=O)c1	CHX counter 31, Shiga inhibitor 50, Pf growth 96h 9.3µM (no result: Pf growth 48h)
CCOc1ccc(N(CC(=O)Nc2ccccc2OCC)S(=O)(=O)c2c(C)noc2C)cc1	Pf growth 48h inconclusive, Pf growth 96h 12µM
COC(CNC(=O)c1cn(C)c2ccc(S(=O)(=O)N3CCOCC3)cc2c1=O)OC	Pf growth 96h 9.3µM
CCCCn1c(SCC(=O)Nc2cc(C(F)(F)F)ccc2Cl)nnc1C(CC)N(C)C (stereo not given)	Pf growth 48h 8.3µM, Pf growth 96h inconclusive
O=C(CSc1n[nH]c(=O)n1Cc1ccco1)Nc1ccccc1Cl	Pf growth 48h inconclusive, Pf growth 96h 4.7µM
Cc1occc1-c1nnc(SCC(=O)NC2CC2)n1C(C)C	none
CC(=O)c1ccc(NC(=O)[C@@H]2CCCN2C(=O)OC(C)(C)C)cc1	CHX counter 51, Shiga inhibitor 87
Cc1ccc(S(=O)(=O)Nc2cccc(-c3cn4ccsc4n3)c2)cc1	CHX counter 9.6
Cn1c(C(=O)OCC(=O)NCc2ccco2)cc2sccc21	Pf growth 96h inconclusive
N#C/C(=C\c1ccccc1[N+](=O)[O-])c1nc(C2CC2)cs1	CHX counter 56.8, Shiga inhibitor 58.3
CCCCc1ccc(-c2ccc(C)cc2O)nc1	CHX counter 25, Shiga inhibitor 58 (no result: Pf growth 48h)
Cc1ccc(CN(C(=O)COc2cccc(C)c2C)C2CCS(=O)(=O)C2)o1 (stereo not given)	none
O=C(N1CCOCC1)N1CCN(S(=O)(=O)c2ccccc2)C1	Pf growth 96h inconclusive
OC1COC(OCc2ccccc2)C(O)C1O (stereo not given)	Pf growth 96h inconclusive
CC(C)[C@H](Nc1ccc(S(=O)(=O)N2CCOCC2)cc1[N+](=O)[O-])C(=O)OCC(=O)N(C(C)C)C(C)C	Pf growth 48h inconclusive, Pf growth 96h 5.22µM
O=C(Nc1ccccc1OC(F)F)c1cccc(S(=O)(=O)N2CCCC2)c1	Pf growth 96h inconclusive
Cc1ccc(OCC(=O)c2c[nH]c3ccccc23)c([N+](=O)[O-])n1	CHX counter 51.2, Shiga inhibitor 80.6, Pf growth 48h inconclusive (no result: NS1 function inh)
N#CCc1ccc(NC(=O)c2ccc(S(=O)(=O)N3CCOCC3)cc2)cc1	Pf growth 48h inconclusive
CCOC(=O)Cc1csc(N)n1	none (no result: Pf growth 48h)

Compound activity (PubChem BioAssay)
